From PubChem BioAssay (EPA / NIEHS) come the findings set out here.

Each structure is given as a SMILES string. Inconclusive results are not listed. Active and inactive are the calls of the source. The calls were made as follows: active = hit-call score of the fitted dose curve at least 0.9, where 1 is the maximum; inconclusive = response in the unintended direction; inactive = score below 0.9.

human Norepinephrine Transporter (NET), SLC6A2 (gene 6530), sequence (P23975 whole entry, looked up): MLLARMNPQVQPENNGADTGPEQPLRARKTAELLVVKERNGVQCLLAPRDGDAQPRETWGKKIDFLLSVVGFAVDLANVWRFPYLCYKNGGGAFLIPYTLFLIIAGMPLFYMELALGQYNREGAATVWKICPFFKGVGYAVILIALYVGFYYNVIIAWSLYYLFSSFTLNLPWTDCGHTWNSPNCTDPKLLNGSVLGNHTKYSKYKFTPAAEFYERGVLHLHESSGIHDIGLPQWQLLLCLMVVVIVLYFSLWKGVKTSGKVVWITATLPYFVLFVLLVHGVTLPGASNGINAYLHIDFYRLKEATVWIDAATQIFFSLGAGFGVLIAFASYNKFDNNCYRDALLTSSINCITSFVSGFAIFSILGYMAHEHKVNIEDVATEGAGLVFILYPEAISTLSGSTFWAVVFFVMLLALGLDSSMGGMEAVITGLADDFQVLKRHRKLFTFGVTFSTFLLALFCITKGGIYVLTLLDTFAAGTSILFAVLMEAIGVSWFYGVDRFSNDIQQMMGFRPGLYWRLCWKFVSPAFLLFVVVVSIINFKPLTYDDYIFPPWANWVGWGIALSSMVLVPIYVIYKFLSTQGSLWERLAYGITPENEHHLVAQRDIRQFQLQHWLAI
mouse Estrogen Receptor alpha (Era), Esr1 (gene 13982), sequence (P19785 whole entry, looked up): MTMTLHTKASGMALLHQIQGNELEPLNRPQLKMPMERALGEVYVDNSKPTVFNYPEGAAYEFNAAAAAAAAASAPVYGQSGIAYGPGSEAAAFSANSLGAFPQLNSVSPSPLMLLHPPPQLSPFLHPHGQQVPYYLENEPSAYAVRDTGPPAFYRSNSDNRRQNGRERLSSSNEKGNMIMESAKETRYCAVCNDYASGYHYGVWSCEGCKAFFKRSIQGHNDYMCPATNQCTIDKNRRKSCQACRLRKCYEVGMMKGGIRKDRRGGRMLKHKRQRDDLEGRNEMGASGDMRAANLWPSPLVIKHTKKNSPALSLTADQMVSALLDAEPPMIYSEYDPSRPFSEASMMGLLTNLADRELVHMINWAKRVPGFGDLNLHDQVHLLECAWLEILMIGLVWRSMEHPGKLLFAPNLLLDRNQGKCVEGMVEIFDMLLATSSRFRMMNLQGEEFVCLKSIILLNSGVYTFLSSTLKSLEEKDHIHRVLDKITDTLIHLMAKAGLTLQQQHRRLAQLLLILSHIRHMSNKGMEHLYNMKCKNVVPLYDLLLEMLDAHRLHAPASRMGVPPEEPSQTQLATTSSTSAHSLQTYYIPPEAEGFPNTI
Estrogen receptor beta (Homo sapiens), sequence (Q92731 whole entry, looked up, the tested form may be a part): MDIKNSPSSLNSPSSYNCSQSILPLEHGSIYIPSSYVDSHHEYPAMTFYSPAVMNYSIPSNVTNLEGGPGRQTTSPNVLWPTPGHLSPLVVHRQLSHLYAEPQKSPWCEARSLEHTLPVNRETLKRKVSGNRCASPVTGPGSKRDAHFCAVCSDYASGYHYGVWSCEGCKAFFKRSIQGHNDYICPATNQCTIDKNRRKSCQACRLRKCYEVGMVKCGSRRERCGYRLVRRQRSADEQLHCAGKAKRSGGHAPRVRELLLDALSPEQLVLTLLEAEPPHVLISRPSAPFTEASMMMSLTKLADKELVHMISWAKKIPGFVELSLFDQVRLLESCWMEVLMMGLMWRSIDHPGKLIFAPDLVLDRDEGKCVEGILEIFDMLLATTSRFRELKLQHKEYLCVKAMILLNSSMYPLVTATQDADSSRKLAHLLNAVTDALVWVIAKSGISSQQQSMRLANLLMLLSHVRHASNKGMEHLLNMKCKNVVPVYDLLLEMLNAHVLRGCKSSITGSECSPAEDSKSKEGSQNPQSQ
rat Serotonin Transporter (SERT), Slc6a4 (gene 25553), sequence (P31652 whole entry, looked up): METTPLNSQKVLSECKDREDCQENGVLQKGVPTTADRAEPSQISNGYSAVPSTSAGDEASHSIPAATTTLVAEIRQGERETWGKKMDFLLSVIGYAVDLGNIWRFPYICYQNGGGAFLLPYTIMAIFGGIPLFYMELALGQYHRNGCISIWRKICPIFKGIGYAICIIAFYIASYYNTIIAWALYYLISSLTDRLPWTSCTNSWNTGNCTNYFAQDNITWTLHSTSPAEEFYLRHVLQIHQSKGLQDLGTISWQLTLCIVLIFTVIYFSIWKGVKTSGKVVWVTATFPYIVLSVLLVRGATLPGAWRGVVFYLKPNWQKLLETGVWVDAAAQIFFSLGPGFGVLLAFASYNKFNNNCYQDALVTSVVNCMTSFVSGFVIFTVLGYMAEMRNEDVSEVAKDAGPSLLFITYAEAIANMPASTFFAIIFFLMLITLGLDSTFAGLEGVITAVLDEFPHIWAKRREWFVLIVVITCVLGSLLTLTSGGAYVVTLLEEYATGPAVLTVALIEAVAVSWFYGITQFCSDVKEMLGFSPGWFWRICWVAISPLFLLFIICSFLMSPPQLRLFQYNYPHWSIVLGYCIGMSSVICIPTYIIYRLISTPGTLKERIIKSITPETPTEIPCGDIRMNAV
Agonist Androgen Response Element (ARE), AR (gene 367), sequence (P10275 whole entry, looked up): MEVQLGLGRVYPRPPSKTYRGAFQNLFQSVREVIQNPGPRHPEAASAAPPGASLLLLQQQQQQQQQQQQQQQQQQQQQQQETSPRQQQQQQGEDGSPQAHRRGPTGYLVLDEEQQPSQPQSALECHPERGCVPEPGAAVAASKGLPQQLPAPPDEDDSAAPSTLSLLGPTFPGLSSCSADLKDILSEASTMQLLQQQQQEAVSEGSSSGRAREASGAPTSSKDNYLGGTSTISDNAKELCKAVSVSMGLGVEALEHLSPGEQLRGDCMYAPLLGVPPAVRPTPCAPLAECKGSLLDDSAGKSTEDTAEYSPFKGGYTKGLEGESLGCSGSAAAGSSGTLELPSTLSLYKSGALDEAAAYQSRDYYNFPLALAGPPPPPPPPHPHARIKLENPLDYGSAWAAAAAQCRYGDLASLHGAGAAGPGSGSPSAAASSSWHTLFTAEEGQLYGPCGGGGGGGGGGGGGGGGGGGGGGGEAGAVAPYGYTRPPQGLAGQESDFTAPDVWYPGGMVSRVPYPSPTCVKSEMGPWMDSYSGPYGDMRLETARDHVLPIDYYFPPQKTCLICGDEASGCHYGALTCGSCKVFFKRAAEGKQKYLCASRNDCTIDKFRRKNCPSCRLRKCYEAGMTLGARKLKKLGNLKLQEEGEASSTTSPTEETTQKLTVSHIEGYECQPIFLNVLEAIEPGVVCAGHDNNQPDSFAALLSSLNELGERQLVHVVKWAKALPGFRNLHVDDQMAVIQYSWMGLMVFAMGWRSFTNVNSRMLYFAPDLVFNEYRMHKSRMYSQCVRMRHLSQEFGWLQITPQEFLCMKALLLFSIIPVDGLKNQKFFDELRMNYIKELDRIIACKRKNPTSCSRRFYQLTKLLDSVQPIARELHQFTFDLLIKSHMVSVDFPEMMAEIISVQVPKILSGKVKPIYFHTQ

The first experiment deals with rat Serotonin Transporter (SERT), Slc6a4 (gene 25553) (UniProt P31652). In words: NVS_TR_rSERT: NovaScreen (NVS) Transporter Assay for rat Serotonin Transporter (SERT) (AID 2283375). In short, it runs like this:
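Rat forebrain membranes; radioligand displacement at SERT read by filter-based scintillation counting, 1 h after dosing. Screened in duplicate at 25 uM, actives then run in concentration series; loss of signal versus DMSO baseline.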
Take `CNCc1cc(F)ccc1Oc1ccc(Cl)c(Cl)c1`: the AC50 is 3.46 nM (active). `Cc1c(C(=O)O)c(O)cc2c1C(=O)c1c(O)c([C@@H]3O[C@H](CO)[C@@H](O)[C@H](O)[C@H]3O)c(O)c(O)c1C2=O`: the compound was called inactive. On to `CCCCCC(=O)O`, for which the outcome was inactive.

A further experiment deals with human Norepinephrine Transporter (NET), SLC6A2 (gene 6530) (UniProt P23975). The experiment can be described thus: NVS_TR_hNET: NovaScreen (NVS) Transporter Assay for human Norepinephrine Transporter (NET) (AID 2283377).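 Also: cell-free membrane protein extracted from CHO cells expressing human NET.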 Summed up:
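Radioligand binding to human NET in cell-free CHO-derived protein preparations, read by filter-based scintillation counting 1 hour after dosing. Loss of signal versus DMSO baseline indicated displacement; primary screening in duplicate at 25 uM, actives then titrated.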
With `Cc1cccc(Nc2cc(Cl)nc(SCC(=O)O)n2)c1C`, the compound was classed as inactive.

For the compound `Nc1ccc(S(=O)(=O)c2ccc(N)cc2)cc1`, the result was inactive.

As to `Nc1nc(N)c2nc(CNc3ccc(C(=O)N[C@@H](CCC(=O)O)C(=O)O)cc3)cnc2n1`, the outcome was inactive. On to `CC1(C)CC(N=C=O)CC(C)(CN=C=O)C1` (configuration not stated), for which the AC50 is 9.14 µM (active). In the case of `CC1=C(/C=C/C(C)=C/C=C/C(C)=C/CO)C(C)(C)CCC1`, the outcome was inactive.

The target of a further experiment is mouse Estrogen Receptor alpha (Era), Esr1 (gene 13982) (UniProt P19785). In words: NVS_NR_mERa: NovaScreen (NVS) Nuclear Receptor Binding Assay for mouse Estrogen Receptor alpha (Era) (AID 2283378).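 Also: hit means loss of bound radioligand signal relative to DMSO.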 In short, it runs like this:
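Cell-free radioligand competitive displacement binding, read by filter-based scintillation counting 18 h after dosing. Primary screen run in duplicate at 25 uM, actives retested in concentration series; loss of signal versus DMSO.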
Consider `Cc1cccc(Nc2cc(Cl)nc(SCC(=O)O)n2)c1C`, for which the outcome was inactive. In the case of `CCCc1cc(=O)[nH]c(=S)[nH]1`, the call was inactive. Turning to `COC(=O)c1ccc(O)cc1`, the compound was classed as inactive. In the case of `CC(=O)C(C)=CC1C(C)=CCCC1(C)C` (configuration not stated), the call was inactive. `O=C(O)Cc1ccccc1Nc1c(Cl)cccc1Cl`: the compound was classed as inactive. Regarding `CN[C@H]1CC[C@@H](c2ccc(Cl)c(Cl)c2)c2ccc(S(N)(=O)=O)cc21`, the compound was classed as inactive.

A further experiment addresses Agonist Androgen Response Element (ARE), AR (gene 367) (UniProt P10275). The experiment can be described thus: OT_AR_ARELUC_AG_1440: Odyssey Thera (OT) 24-hour CHO-K1 Luciferase Assay for Agonist Androgen Response Element (ARE) (AID 2283379). Summed up: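 Seed CHO-K1 cells; dose compounds for 24 h; add D-luciferin plus ATP in PBS; read luminescence. Signal increase relative to vehicle defines agonist activity, with at least 3 replicate wells per sample.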
As for `Cc1cccc(Nc2cc(Cl)nc(SCC(=O)O)n2)c1C`, the outcome was inactive. On to `Cc1ccc(C)c(O)c1C`, for which the compound was classed as inactive. On the same count and under the same terms, with `CCCCCC(=O)O` the entry was “inactive”. As to `COc1ccc2c(c1)c(CC(=O)O)c(C)n2C(=O)c1ccc(Cl)cc1`, the compound was called inactive. Take `CN[C@H]1CC[C@@H](c2ccc(Cl)c(Cl)c2)c2ccc(S(N)(=O)=O)cc21`: the compound was classed as inactive.

A further experiment has as its target Estrogen receptor beta (Homo sapiens) (UniProt Q92731). The experiment can be described thus: OT_ER_ERbERb_1440: Odyssey Thera (OT) 24-hour HEK293T Protein-Complementation Assay for Estrogen Receptor-beta/-beta Homodimer (AID 2283380).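 Also: fluorescence gain from ER beta LBD homodimer complementation read by laser scanning cytometry; scored as signal increase over DMSO baseline for both agonists and antagonists.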 In short, it runs like this: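 HEK293T cells stably expressing human ER-beta LBD (aa 310-547) PCA homodimer pair, dosed 24 h; formaldehyde-fixed, Draq5-stained. Readout: increase in nuclear (agonist) or nuclear plus cytoplasmic (antagonist) fluorescence intensity versus DMSO, gain-of-signal fitting.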
On to `Cc1cccc(Nc2cc(Cl)nc(SCC(=O)O)n2)c1C`, for which the compound was classed as inactive. The same measure, in the same setting: the result for `CCCCCCCCCCC` reads “inactive”; that for `CCCCCCCCCCCC(=O)OC`, “inactive”; that for `O=[N+]([O-])C(CO)(CO)CO`, “inactive”. With `CCc1c(C(=O)NN2CCCCC2)nn(-c2ccc(Cl)cc2Cl)c1-c1ccc(Br)cc1`, the outcome was inactive. The same measure, in the same setting: the result for `CN1CCCC1=O` reads “inactive”; that for `C[C@]12C=CC(=O)C=C1CC[C@@H]1[C@@H]2C(=O)C[C@@]2(C)[C@H]1CC[C@]2(O)C(=O)CO`, “inactive”.

For `CNCc1cc(F)ccc1Oc1ccc(Cl)c(Cl)c1`, the compound was classed as inactive. The same measure, in the same setting: with `COC(=O)c1ccc(O)cc1` the entry was “inactive”; with `Cc1c(C(=O)O)c(O)cc2c1C(=O)c1c(O)c([C@@H]3O[C@H](CO)[C@@H](O)[C@H](O)[C@H]3O)c(O)c(O)c1C2=O`, “inactive”; with `Nc1nc(N)c2nc(CNc3ccc(C(=O)N[C@@H](CCC(=O)O)C(=O)O)cc3)cnc2n1`, “inactive”. In the case of `O=C(O)Cc1ccccc1Nc1c(Cl)cccc1Cl`, the result was inactive. Turning to `CCCCN(CCCC)CCCC`, the result was inactive.

`CCCCCC(=O)O`: the outcome was inactive. `CCCCCCCCCCCCCO`: the call was inactive. Regarding `O=c1c(O)c(-c2ccc(O)c(O)c2)oc2cc(O)cc(O)c12`, the AC50 is 19.2 µM (active). With `CN[C@H]1CC[C@@H](c2ccc(Cl)c(Cl)c2)c2ccc(S(N)(=O)=O)cc21`, the outcome was inactive. As for `CC1=C(/C=C/C(C)=C/C=C/C(C)=C/CO)C(C)(C)CCC1`, the call was inactive.
